For 94 compounds, fluorescence intensity results are on record in PubChem BioAssay AID624483 (NMMLSC, 2012).

Molecules are shown by their SMILES. Several values for one entry are separate records, joined by “and”; a condition that tells them apart may be missing. Equal entries are not always repeated. Hit rate of the full screen: of about 360,000 compounds, about 11,000 (3.1%) were called active. Another 2% or so got no clear call; they are omitted. Cut-off read from the data, not from the text of the source: active = fluorescence intensity above about 16000; inconclusive = no clear call, values can overlap the other calls; inactive = below that. The entries come from a sample that favours actives as a whole. Some compounds were tested as several samples or in several runs, with calls that do not always agree.

The experiment can be described thus: counter-screen for toxin protease inhibitors: compound fluorescence, primary screen, artefact control for toxin protease inhibitor project, biochemical, multiplex microsphere, HTS (AID 624483). The settings on record: compound autofluorescence counterscreen, microsphere flow cytometry; stronger effect = higher value.
Consider `CS(=O)(=O)N(CC(=O)Nc1ccc(Cl)c(Cl)c1)C1CCCCC1`, for which the fluorescence intensity was 21700 (active).
Consider `Cc1ccccc1OCC(=O)NNC(=O)c1ccc(-n2cncn2)c([N+](=O)[O-])c1`, for which the fluorescence intensity is 5300 (inactive).
Regarding `COCCNc1nc(Nc2ccccc2Cl)c2sc(-c3ccccc3)cc2n1`, the fluorescence intensity is 3680 (inactive).
The value for `CC(=O)Nc1cc(-c2ccc(N3CCN(C)CC3)cc2)cn2c(-c3ccc(F)cc3)cnc12` was 3850 (inactive); that for `COc1cccc(NC(=O)CSc2nnc(C3CCCCC3)n2N)c1` was 7460 (inactive).
The value for `CC(C)CCNC(=O)CN(C(=O)Cn1nnc(-c2ccc(F)cc2)n1)C1CCCC1` was 7590 (inactive); that for `CC[C@@H]1CC2=C(C(=O)OC(C)(C)O2)[C@@H](CC)O1` was 5670 (inactive).
The value for `O=C(NCC12CC3CC(C1)CC(CNC(=O)N1CCCC1)(C3)C2)N1CCCC1` was 16800 (active); that for `COC(=O)[C@]12CCCCC=C1N(CCC1=CCCCC1)C(=O)[C@H](CC(=O)NCC1CCCCC1)C2` was 4280 (inactive).
`Cc1cc2c(c(=O)n1C)C(C(C)C)C(C#N)=C(N)O2` (centres undefined): the fluorescence intensity was 3460 (inactive).
The value for `Cc1cc(C)c2nc3nc(C)cc(C)c3c(N)c2c1` was 2140 (inactive); that for `CNC[C@H]1OCc2cnnn2CCCC(=O)N([C@H](C)CO)C[C@@H]1C` was 4160 (inactive); that for `CN(C)/C=C(\C#N)C(=O)c1cccnc1Oc1cccc(F)c1` was 15200 (inactive).
The value for `O=[N+]([O-])c1ccccc1/C=N/n1c(COc2ccccc2)n[nH]c1=S` was 22400 (active); that for `COc1ccccc1C1C(C(N)=O)=C(C)Nc2nc(CCCO)nn21` (centres undefined) was 3450 (inactive).
On to `O=S1(=O)CC(NCc2ccccc2)C(Nc2ccc(Cl)cc2)C1` (centres undefined), for which the fluorescence intensity was 3670 (inactive).
Regarding `CC1=C(C(=O)N2CCOCC2)CC(CC(=O)NCC2CCCCC2)C(=O)N1Cc1ccc(F)cc1` (centres undefined), the fluorescence intensity was 3780 (inactive).
The value for `CCCCNC(=O)OC1CC2CC1[C@H]1CCCCN1C2=O` (some centres undefined) was 5740 (inactive).
The value for `COc1c(F)c(F)c(C(=O)O)c(Nc2ccccc2C)c1F` was 21400 (active); that for `COc1ccc(CCNC(=O)Nc2ccc3c(c2)c(=O)n(C)n3C)cc1OC` was 3460 (inactive).
For the compound `c1ccc2c(C[n+]3csc4ccccc43)cccc2c1`, the fluorescence intensity was 24500 (active).
The value for `CN(Cc1ccccc1)C(=O)[C@@H]1CCCN1C(=O)[C@@H]1CCCN1C(=O)c1c(F)cccc1F` was 5720 (inactive).
The value for `CC(=O)Nc1c(-c2ccc(C)cc2)nc2ccc(Cl)cn12` was 2860 (inactive); that for `Cc1ccccc1SCC(=O)OCC(=O)N1CC(=O)Nc2ccccc21` was 3940 (inactive); that for `CC(=O)C1=C(C)NC(=O)NC1c1ccc2c(c1)OCO2` (centres undefined) was 4750 (inactive).
The value for `CCC1(C)Cc2c(sc3nnn(CC(=O)Nc4ccc(Cl)cc4)c(=O)c23)CO1` (centres undefined) was 22700 (active); that for `O=S(=O)(NCc1cccnc1)c1ccc(Cl)nc1` was 2520 (inactive).
For `Cc1cc(C)n2nc(C(=O)N3CCN(Cc4ccc5c(c4)OCO5)CC3)nc2n1`, the fluorescence intensity was 4210 (inactive).
The value for `Cc1ccc(S(=O)(=O)N2CCN(C(=O)CN3C(=O)NC(C)(c4ccc(Cl)cc4)C3=O)CC2)c(C)c1` (centres undefined) was 3900 (inactive); that for `COC(=O)c1cc(OC)c(OC)cc1NC(=O)CSc1ccc(C)cc1` was 25800 (active); that for `Cc1ccc(S(=O)(=O)CCC(=O)OCC(=O)NCCc2ccc(S(N)(=O)=O)cc2)cc1` was 5910 (inactive).
As to `COc1cccc2cc(C(=O)N3CCN(C(=O)c4ccccc4)CC3)c(=O)oc12`, the fluorescence intensity is 2640 (inactive).
As for `COc1ccc(-n2c(C)cc(C(=O)CSc3nnc(-c4cccs4)o3)c2C)cc1`, the fluorescence intensity was 18900 (active).
For `COc1ccc(S(=O)(=O)Nc2cc(C)on2)cc1NC(C)=O`, the fluorescence intensity was 4100 (inactive).
`O=C(NC(=O)N1CCOCC1)c1ccccc1`: the fluorescence intensity was 9020 (inactive).
Consider `Cc1cc2oc3ccc(NCCC4CCCN4C)cc3c(=O)c2cc1C` (centres undefined), for which the fluorescence intensity is 5120 (inactive).
The value for `Clc1ccc(-c2nnc(SCc3nc4ccccc4s3)o2)cc1` was 2530 (inactive); that for `CN(CC#CCC(c1ccccc1)c1ccccc1)C(C)(C)C` was 13300 (inactive); that for `O=S(=O)(c1ccc(Cl)cc1)N1CCCN(c2ccc(C(F)(F)F)cn2)CC1` was 6060 (inactive).
The value for `CC1(C(=O)NS(=O)(=O)c2ccc(C#N)cc2)CCN1C(=O)CC1CCCC1` (centres undefined) was 3000 (inactive); that for `O=C1C(C=NCC2CCCO2)=C(O)c2ccccc21` (centres undefined) was 21000 (active); that for `CCCCC[C@H](C)N1C[C@@H](COCc2ccccc2)Oc2cc(N3CCC[C@@H]3CO)ccc2S1(=O)=O` was 5890 (inactive).
In the case of `C#CCN(C[C@H]1[C@H](OC(=O)NC2CCCC2)[C@H](OC(=O)NC2CCCC2)C[C@H]2C(=O)N(c3ccccc3)C(=O)[C@@H]12)S(=O)(=O)c1ccc(C)cc1`, the fluorescence intensity is 3750 (inactive).
Take `CC(OC(=O)c1ccccc1OCc1ccc(Cl)cc1)C(N)=O` (centres undefined): the fluorescence intensity was 4810 (inactive).
The value for `CC(C)C1Cc2[nH][nH]c(=O)c2C(c2ccc(Cl)cc2)O1` (centres undefined) was 5700 (inactive).
The value for `CC(=O)N(CC(O)CO)c1c(I)c(C(=O)NCC(O)CO)c(I)c(C(=O)NCC(O)CO)c1I` (centres undefined) was 5720 (inactive).
In the case of `O=C(NCc1ccccc1Cl)C1CCCO1` (centres undefined), the fluorescence intensity is 4090 (inactive).
The value for `COc1ccc(-c2cc3ccc(OCc4nn[nH]n4)cc3oc2=O)cc1` was 24000 (active); that for `CC(=O)c1cccc(NC(=S)N2CCCC2)c1` was 4420 (inactive).
Regarding `COc1ccc(CCNC(=O)COC(=O)/C=C/c2cccs2)cc1OC`, the fluorescence intensity is 3190 (inactive).
For the compound `COC(=O)c1sc(=S)n(-c2ccccc2)c1N`, the fluorescence intensity was 20900 (active).
The value for `CCOC(=O)c1ccc(-c2ccc3ncnc(N(C)Cc4sccc4C)c3c2)o1` was 3710 (inactive); that for `O=C(Nc1ccc(C(=O)N2CCOCC2)cc1)Nc1cccc(C(F)(F)F)c1` was 6040 (inactive).
The value for `CC1(C(=O)Nc2ccccc2Br)CCN1C(=O)CC1CC1` (centres undefined) was 4640 (inactive); that for `CCC(c1nnnn1-c1ccc2c(c1)OCCO2)N1CCN(c2ccc(C(F)(F)F)cn2)CC1` (centres undefined) was 5170 (inactive).
The value for `CC(=O)c1c(O)n(C2CCCCCC2)c(=O)[nH]c1=O` was 2970 (inactive); that for `CS(=O)(=O)Nc1cccc(C2=NN(S(=O)(=O)c3ccccc3)C(c3cccs3)C2)c1` (centres undefined) was 8170 (inactive); that for `COc1ccc2ccccc2c1CNc1nnnn1C` was 4610 (inactive).
Consider `COc1cccc(CNc2nc(NCc3ccccc3OC)nc3ccsc23)c1`, for which the fluorescence intensity was 2990 (inactive).
The value for `O=C(CSc1nc2ccccc2c(=O)n1Cc1ccc(F)cc1)NCC1CCCO1` (centres undefined) was 6760 (inactive); that for `Cc1ccc(C(=O)C[n+]2cc(-c3ccccc3)n3c2CCCCC3)cc1` was 25100 (active) and 2670 (inactive).
The value for `CCOP(=O)(OCC)C(Cc1ccccc1)N=C(c1ccccc1)c1ccccc1` (centres undefined) was 5750 (inactive); that for `COc1ccc2cc(C(=O)NCC3CCCO3)[nH]c2c1` (centres undefined) was 3630 (inactive).
The value for `CCOC(=O)N1CCC(NC(=O)Cc2cn(C)c3ccccc23)CC1` was 2810 (inactive).
On to `CS(=O)(=O)N(CC(=O)N1CCN(Cc2ccccc2)CC1)c1ccc2c(c1)OCCO2`, for which the fluorescence intensity was 23300 (active).
Consider `O=C1c2ccccc2C(=O)N1CCCc1nc(-c2ccccc2)no1`, for which the fluorescence intensity was 21200 (active).
Take `CC1(C(=O)NS(=O)(=O)C2CC2)CCCN(C(=O)CSc2ccccc2)C1` (centres undefined): the fluorescence intensity is 3670 (inactive).
`COc1ccc(CCNC(=O)CN2C(=O)CCSc3ccccc32)c(OC)c1`: the fluorescence intensity was 4070 (inactive).
With `CC1CCN(C(=O)c2ccc(S(=O)(=O)Cc3cc(F)ccc3F)c([N+](=O)[O-])c2)CC1`, the fluorescence intensity was 2510 (inactive).
The value for `CCCC(NS(=O)(=O)c1ccc(OC)cc1)C(=O)O` (centres undefined) was 20900 (active); that for `CCOc1ccccc1NC(=O)c1cccnc1` was 3020 (inactive).
`CC1Cc2ccccc2N1C(=O)Cn1cnc2ccccc2c1=O` (centres undefined): the fluorescence intensity is 3200 (inactive).
`Cc1cc(Br)ccc1SCC(=O)OCC(=O)NCc1ccc2c(c1)OCO2`: the fluorescence intensity is 2190 (inactive).
The value for `COc1ccccc1NC(=O)CC(NCCN(C)C)C(=O)O` (centres undefined) was 15400 (inactive).
As to `COc1ccc(Nc2nc(-c3ccccc3)cs2)cc1`, the fluorescence intensity was 23300 (active).
For `Cc1ccc(S(=O)(=O)N2CCCC(C(=O)N3CCN(C)CC3)C2)cc1` (centres undefined), the fluorescence intensity is 5490 (inactive).
Take `Cc1cc(C)cc(-c2nnc(SCC(=O)NC3CC3)o2)c1`: the fluorescence intensity was 8900 (inactive).
The value for `CN(C(=O)CN1CCN(c2cc(-c3ccc(OCc4ccccc4)cc3)ncn2)CC1)c1ccccc1` was 2960 (inactive); that for `CNc1cncc(-c2ccc(NS(C)(=O)=O)cc2)n1` was 3500 (inactive); that for `CC(=O)N(c1ccc2oc(=O)sc2c1)S(=O)(=O)c1ccc(C)cc1` was 3830 (inactive).
The value for `CC1(Cc2cccc(C#N)c2)C(=O)Nc2ccc(-c3cccc(C(F)(F)F)c3)cc21` (centres undefined) was 2910 (inactive); that for `Cc1ccc(S(=O)(=O)N2CCC(=O)N([C@H](COCc3ccccc3)C(C)C)CC2)cc1` was 5310 (inactive).
The value for `COc1ccc(Cl)cc1NC(=O)CN(C)Cc1ccc(OC)c(OC)c1` was 4460 (inactive); that for `CCOC(=O)C1CCN(C(=O)COc2cccc3ccccc23)CC1` was 5570 (inactive).
Turning to `CC(C)(C(=O)N1CCC1(C)C(=O)NS(=O)(=O)c1ccc(Br)cc1)c1ccccc1` (centres undefined), the fluorescence intensity is 3370 (inactive).
The value for `CCCOn1c(-n2nc(C)cc2C)nc2ccccc2c1=O` was 23500 (active).
On to `COc1ccc(C(=O)NC2(C(F)(F)F)NC(=O)N(CCCc3ccccc3)C2=O)c(OC)c1OC` (centres undefined), for which the fluorescence intensity was 8270 (inactive).
On to `COC(=O)c1ccccc1NC(=O)C1CCN(S(=O)(=O)c2cc(OC)ccc2OC)CC1`, for which the fluorescence intensity is 16400 (active).
The value for `Cc1ccc(NC(=O)NC(=O)N(C2CCCCC2)S(=O)(=O)c2ccccc2)cc1` was 9210 (inactive); that for `OC[C@@H]1CN(Cc2ccc3c(c2)OCO3)C[C@H](n2cnc3c(NCc4ccco4)ncnc32)O1` was 3680 (inactive); that for `Cc1ccc(N)cc1-n1c(C)ccc1C` was 9500 (inactive).
For `CCOC(=O)N(C)c1c(CC)nc2c(OCc3ccccc3C(=O)OC)cccn12`, the fluorescence intensity was 3540 (inactive).
Turning to `CCCCc1c(-c2ccc(Cl)cc2)ncn1CCc1ccccc1OC`, the fluorescence intensity is 6340 (inactive).
In the case of `CCOC(=O)c1ccc(NC(=O)c2ccc(NC(=O)C3CCCO3)cc2)cc1` (centres undefined), the fluorescence intensity is 3420 (inactive).
